Laboratory results from PubChem BioAssay AID1159580 (chemical genetic matrix, 2015).
Values joined by “and” are separate entries in the source; they are usually repeats but may differ in a detail not shown here. Equal entries are not always repeated. The campaign covered roughly 5,500 compounds. About 2,000 (36%) were called active. Inconclusive results (about 18%) are left out. No stated cut-off is given here; in the data, active means normalized growth mostly below about 0.91 (no sharp cut-off); inconclusive means no clear call, values can overlap the other calls; inactive means mostly above about 0.92. The list shows a part of the results.

Assay: chemical genetic growth profiling, strain panel (AID 1159580);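 further: tested at 20 µM; growth read once vehicle control cultures reached saturation at 30 °C; 1 = growth at the plate median or of vehicle wells; lower values mean less growth of the strain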
Settings: S. cerevisiae deletion strains, growth OD

Measured: normalized growth

COC(=O)C[C@H]1C(C)(C)C2(O)OC34CC2C(=O)[C@]1(C)C3CC[C@]1(C)C4=CC(=O)O[C@H]1c1ccoc1 (some centres not stated)
inactive: locus YAL013W, strain DEP1, hits give low values 1.01 | locus YAL021C, strain ccr4, hits give low values 0.99 | locus YAL026C, strain drs2, hits give low values 0.998 | locus YAL030W, strain snc1, hits give low values 0.99 | locus YBL061C, strain skt5, hits give low values 0.999 | locus YBR009C, strain hhf1, hits give low values 1.01 | locus YBR021W, strain FUR4, hits give low values 0.976 | locus YBR023C, strain chs3, hits give low values 0.99 | locus YBR171W, strain sec66, hits give low values 0.973 | locus YBR229C, strain ROT2, hits give low values 1.01 | locus YBR231C, strain swc5, hits give low values 0.986 | locus YBR279W, strain paf1, hits give low values 0.998 | locus YCL011C, strain gbp2, hits give low values 0.978 | locus YCL016C, strain dcc1, hits give low values 1 | locus YCL029C, strain bik1, hits give low values 1.01 | locus YCL061C, strain MRC1, hits give low values 1.02 | locus YCL069W, strain vba3, hits give low values 0.977 | locus YCR088W, strain abp1, hits give low values 0.978 | locus YDL005C, strain med2, hits give low values 0.991 | locus YDL035C, strain GPR1, hits give low values 1 | locus YDL040C, strain nat1, hits give low values 0.973 | locus YDL074C, strain BRE1, hits give low values 1.01 | locus YDL101C, strain DUN1, hits give low values 1 | locus YDL134C, strain PPH21, hits give low values 1.01 | locus YDL185W, strain tfp1, hits give low values 1.01 | locus YDL192W, strain arf1, hits give low values 1.01 | locus YDR001C, strain nth1, hits give low values 0.991 | locus YDR069C, strain doa4, hits give low values 0.988 | locus YDR101C, strain arx1, hits give low values 1.01 | locus YDR137W, strain rgp1, hits give low values 1.03 | locus YDR150W, strain NUM1, hits give low values 0.993 | locus YDR159W, strain sac3, hits give low values 0.973 | locus YDR162C, strain NBP2, hits give low values 1.02 | locus YDR195W, strain ref2 0.963 | locus YDR297W, strain sur2, hits give low values 0.994 | locus YDR318W, strain mcm21, hits give low values 1 | locus YDR334W, strain swr1, hits give low values 0.975 | locus YDR335W, strain msn5, hits give low values 0.983 | locus YDR388W, hits give low values 1 | locus YDR392W, strain spt3, hits give low values 0.952 | locus YDR502C, strain sam2, hits give low values 0.994 | locus YEL003W, strain gim4, hits give low values 0.992 | locus YEL037C, strain rad23, hits give low values 0.98 | locus YEL061C, strain CIN8 (second series), hits give low values 0.972 | locus YER015W, strain faa2, hits give low values 0.996 | locus YER016W, strain bim1, hits give low values 0.984 | locus YER110C, hits give low values 1.02 | locus YER111C, strain swi4, hits give low values 0.985 | locus YER155C, strain BEM2 (second series), hits give low values 0.993 | locus YER155C, strain BEM2, hits give low values 0.992 | locus YER167W, strain BCK2, hits give low values 0.996 | locus YFR010W, strain ubp6, hits give low values 0.974 | locus YGL078C, strain dbp3, hits give low values 1.02 | locus YGL086W, strain mad1, hits give low values 0.99 | locus YGL167C, strain pmr1, hits give low values 1 | locus YGL173C, strain kem1, hits give low values 0.988 | locus YGL227W, strain vid30, hits give low values 0.983 | locus YGL240W, strain doc1, hits give low values 0.971 | locus YGL248W, strain PDE1, hits give low values 1.01 | locus YGL253W, strain hxk2, hits give low values 0.968 | locus YGR135W, strain pre9, hits give low values 1.01 | locus YGR252W, strain gcn5, hits give low values 1.05 | locus YHR013C, strain ard1, hits give low values 0.988 | locus YHR027C, strain rpn1, hits give low values 0.99 | locus YHR030C, strain SLT2, hits give low values 1 and 0.968 | locus YHR079C, strain IRE1 (second series), hits give low values 1.01 | locus YHR079C, strain IRE1, hits give low values 0.972 | locus YHR094C, strain hxt1, hits give low values 1.02 | locus YHR129C, strain ARP1, hits give low values 1 | locus YHR142W, strain chs7, hits give low values 0.975 | locus YHR200W, strain rpn10, hits give low values 1 | locus YIL066C, strain RNR3, hits give low values 1.01 | locus YIL073C, strain SPO22, hits give low values 1.01 | locus YIL125W, strain kgd1, hits give low values 1.01 | locus YIR030C, strain dcg1, hits give low values 1.01 | locus YJL092W, strain hpr5, hits give low values 0.98 | locus YJL095W, strain BCK1 (second series), hits give low values 0.988 | locus YJL095W, strain BCK1, hits give low values 0.982 and 0.98 | locus YJL115W, strain asf1, hits give low values 0.984 | locus YJL129C, strain trk1, hits give low values 1 | locus YJL134W, strain LCB3, hits give low values 1 | locus YJL154C, strain vps35, hits give low values 0.989 | locus YJL164C, strain tpk1, hits give low values 1 | locus YJL166W, strain qcr8, hits give low values 0.986 | locus YJL168C, strain set2, hits give low values 0.996 | locus YJL187C, strain SWE1 (second series), hits give low values 1.01 | locus YJL187C, strain SWE1, hits give low values 1.01
